Common to all, as to assay: PBM; 200 nM protein, PBS
Holding throughout (details): dsDNA, one strand shown

Assay [1] has as its target HESX1 (Homo sapiens, UniProt Q9UBX0 95-180, R165K).
Assay [2] concerns the target HESX1 (Homo sapiens, UniProt Q9UBX0 95-180).
For assay [3], the target named is HESX1 (Homo sapiens, UniProt Q9UBX0 95-180, R109Q).
Assay [4] has as its target HESX1 (Homo sapiens, UniProt Q9UBX0 95-180, P111T).
Assay [5] deals with HESX1 (Homo sapiens, UniProt Q9UBX0 95-180, F115L).
Assay [6] concerns the target ALX3 (Homo sapiens, UniProt O95076 139-225, N203Q).
Assay [7] addresses ALX3 (Homo sapiens, UniProt O95076 139-225).
The target of assay [8] is PROP1 (Homo sapiens, UniProt O75360 56-141).
Assay [9] deals with PROP1 (Homo sapiens, UniProt O75360 56-141, R99H).
In assay [10] the target is ALX3 (Homo sapiens, UniProt O95076 139-225, L168Q).
The target of assay [11] is ALX3 (Homo sapiens, UniProt O95076 139-225, L168V).
Assay [12] concerns the target PROP1 (Homo sapiens, UniProt O75360 56-141, F88S).
The target in assay [13] is ALX3 (Homo sapiens, UniProt O95076 139-225, N203S).
Chain of ALX3 (Homo sapiens, UniProt O95076 139-225, N203S) (O95076 139-225 N203S): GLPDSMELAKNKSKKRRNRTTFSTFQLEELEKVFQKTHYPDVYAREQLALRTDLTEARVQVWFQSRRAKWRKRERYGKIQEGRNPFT

Chain of HESX1 (Homo sapiens, UniProt Q9UBX0 95-180) (Q9UBX0 95-180): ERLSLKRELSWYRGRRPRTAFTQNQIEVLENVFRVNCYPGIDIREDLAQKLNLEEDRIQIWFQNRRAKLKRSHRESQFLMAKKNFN
Chain of HESX1 (Homo sapiens, UniProt Q9UBX0 95-180, P111T) (Q9UBX0 95-180 P111T): as the sequence (Q9UBX0 95-180) above, with P17T counted along it
Chain of HESX1 (Homo sapiens, UniProt Q9UBX0 95-180, R165K) (Q9UBX0 95-180 R165K): as the sequence (Q9UBX0 95-180) above, with R71K counted along it
Chain of HESX1 (Homo sapiens, UniProt Q9UBX0 95-180, F115L) (Q9UBX0 95-180 F115L): as the sequence (Q9UBX0 95-180) above, with F21L counted along it
Chain of HESX1 (Homo sapiens, UniProt Q9UBX0 95-180, R109Q) (Q9UBX0 95-180 R109Q): as the sequence (Q9UBX0 95-180) above, with R15Q counted along it
Chain of ALX3 (Homo sapiens, UniProt O95076 139-225, N203Q) (O95076 139-225 N203Q): as the sequence (O95076 139-225 N203S) above, with S65Q counted along it
Chain of PROP1 (Homo sapiens, UniProt O75360 56-141, R99H) (O75360 56-141 R99H): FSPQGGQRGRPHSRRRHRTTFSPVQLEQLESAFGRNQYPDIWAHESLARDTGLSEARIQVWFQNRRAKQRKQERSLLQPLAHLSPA
Chain of PROP1 (Homo sapiens, UniProt O75360 56-141, F88S) (O75360 56-141 F88S): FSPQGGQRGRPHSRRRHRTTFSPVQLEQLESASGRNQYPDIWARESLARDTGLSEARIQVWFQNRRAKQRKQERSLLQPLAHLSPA
Chain of ALX3 (Homo sapiens, UniProt O95076 139-225, L168Q) (O95076 139-225 L168Q): as the sequence (O95076 139-225 N203S) above, with L30Q, S65N counted along it
Chain of ALX3 (Homo sapiens, UniProt O95076 139-225, L168V) (O95076 139-225 L168V): as the sequence (O95076 139-225 N203S) above, with L30V, S65N counted along it
Chain of PROP1 (Homo sapiens, UniProt O75360 56-141) (O75360 56-141): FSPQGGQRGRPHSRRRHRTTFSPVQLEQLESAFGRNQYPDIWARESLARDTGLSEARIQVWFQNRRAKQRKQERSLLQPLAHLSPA
Chain of ALX3 (Homo sapiens, UniProt O95076 139-225) (O95076 139-225): as the sequence (O95076 139-225 N203S) above, with S65N counted along it

With ATTGATTC, the binding signal with HESX1 [1] is 7.97 upbm affinity estimate (log intensity, higher = more binding, comparable within an allelic series); with HESX1 [2], 8.12 upbm affinity estimate (log intensity, higher = more binding, comparable within an allelic series); with HESX1 [3], 7.41 upbm affinity estimate (log intensity, higher = more binding, comparable within an allelic series); with HESX1 [4] it was 7.74 upbm affinity estimate (log intensity, higher = more binding, comparable within an allelic series).

For GAAGTCGC, the binding signal was 6.48 upbm affinity estimate (log intensity, higher = more binding, comparable within an allelic series) with HESX1 [1]; 6.36 upbm affinity estimate (log intensity, higher = more binding, comparable within an allelic series) with HESX1 [2]; 6.51 upbm affinity estimate (log intensity, higher = more binding, comparable within an allelic series) with HESX1 [3]; 6.43 upbm affinity estimate (log intensity, higher = more binding, comparable within an allelic series) with HESX1 [4]; 6.56 upbm affinity estimate (log intensity, higher = more binding, comparable within an allelic series) with HESX1 [5].

Consider CGACGTTC, for which the binding signal with HESX1 [1] was 6.45 upbm affinity estimate (log intensity, higher = more binding, comparable within an allelic series); in the assay with HESX1 [2], 6.3 upbm affinity estimate (log intensity, higher = more binding, comparable within an allelic series); with HESX1 [3] it was 6.42 upbm affinity estimate (log intensity, higher = more binding, comparable within an allelic series); with HESX1 [4], 6.41 upbm affinity estimate (log intensity, higher = more binding, comparable within an allelic series); with HESX1 [5], 6.52 upbm affinity estimate (log intensity, higher = more binding, comparable within an allelic series).

As to AGCCGAGC, the binding signal in the assay with HESX1 [1] is 6.4 upbm affinity estimate (log intensity, higher = more binding, comparable within an allelic series); in the assay with HESX1 [2], 6.26 upbm affinity estimate (log intensity, higher = more binding, comparable within an allelic series); in the assay with HESX1 [3], 6.48 upbm affinity estimate (log intensity, higher = more binding, comparable within an allelic series); in the assay with HESX1 [4], 6.46 upbm affinity estimate (log intensity, higher = more binding, comparable within an allelic series); with HESX1 [5], 6.45 upbm affinity estimate (log intensity, higher = more binding, comparable within an allelic series).

As for CACCCCCC, the binding signal with HESX1 [1] is 6.39 upbm affinity estimate (log intensity, higher = more binding, comparable within an allelic series); with HESX1 [2], 6.4 upbm affinity estimate (log intensity, higher = more binding, comparable within an allelic series); with ALX3 [6], 7.67 upbm affinity estimate (log intensity, higher = more binding, comparable within an allelic series); with ALX3 [7], 7.7 upbm affinity estimate (log intensity, higher = more binding, comparable within an allelic series); with PROP1 [8] it was 6.46 upbm affinity estimate (log intensity, higher = more binding, comparable within an allelic series); with HESX1 [3], 6.54 upbm affinity estimate (log intensity, higher = more binding, comparable within an allelic series). The binding signal with PROP1 [9] was 6.42 upbm affinity estimate (log intensity, higher = more binding, comparable within an allelic series); with ALX3 [10] it was 7.45 upbm affinity estimate (log intensity, higher = more binding, comparable within an allelic series); in the assay with HESX1 [4], 6.38 upbm affinity estimate (log intensity, higher = more binding, comparable within an allelic series); with ALX3 [11], 7.59 upbm affinity estimate (log intensity, higher = more binding, comparable within an allelic series); with PROP1 [12] it was 6 upbm affinity estimate (log intensity, higher = more binding, comparable within an allelic series); in the assay with HESX1 [5], 6.45 upbm affinity estimate (log intensity, higher = more binding, comparable within an allelic series). Further, the binding signal in the assay with ALX3 [13] is 7.71 upbm affinity estimate (log intensity, higher = more binding, comparable within an allelic series).

In the case of ATTAGCGA, the binding signal with HESX1 [1] is 9.89 upbm affinity estimate (log intensity, higher = more binding, comparable within an allelic series); with HESX1 [2], 10.1 upbm affinity estimate (log intensity, higher = more binding, comparable within an allelic series); with PROP1 [8], 10.2 upbm affinity estimate (log intensity, higher = more binding, comparable within an allelic series); with PROP1 [9] it was 9.94 upbm affinity estimate (log intensity, higher = more binding, comparable within an allelic series); with HESX1 [4] it was 8.88 upbm affinity estimate (log intensity, higher = more binding, comparable within an allelic series); with PROP1 [12], 7.4 upbm affinity estimate (log intensity, higher = more binding, comparable within an allelic series).

Take CTCAATAC: the binding signal is 7.27 upbm affinity estimate (log intensity, higher = more binding, comparable within an allelic series) with HESX1 [1]; 7.48 upbm affinity estimate (log intensity, higher = more binding, comparable within an allelic series) in the assay with HESX1 [2]; 7.22 upbm affinity estimate (log intensity, higher = more binding, comparable within an allelic series) with HESX1 [3]; 7.29 upbm affinity estimate (log intensity, higher = more binding, comparable within an allelic series) with HESX1 [4].

On to ACGCCTCG, for which the binding signal with HESX1 [1] was 6.4 upbm affinity estimate (log intensity, higher = more binding, comparable within an allelic series); with HESX1 [2], 6.35 upbm affinity estimate (log intensity, higher = more binding, comparable within an allelic series); with HESX1 [3], 6.36 upbm affinity estimate (log intensity, higher = more binding, comparable within an allelic series); with HESX1 [4], 6.4 upbm affinity estimate (log intensity, higher = more binding, comparable within an allelic series); with HESX1 [5] it was 6.44 upbm affinity estimate (log intensity, higher = more binding, comparable within an allelic series).

On to CTAGGGCC, for which the binding signal in the assay with HESX1 [1] is 6.49 upbm affinity estimate (log intensity, higher = more binding, comparable within an allelic series); with HESX1 [2] it was 6.45 upbm affinity estimate (log intensity, higher = more binding, comparable within an allelic series); with ALX3 [6], 7.79 upbm affinity estimate (log intensity, higher = more binding, comparable within an allelic series); with ALX3 [7] it was 7.79 upbm affinity estimate (log intensity, higher = more binding, comparable within an allelic series); with HESX1 [3] it was 6.47 upbm affinity estimate (log intensity, higher = more binding, comparable within an allelic series); with ALX3 [10], 7.79 upbm affinity estimate (log intensity, higher = more binding, comparable within an allelic series). The binding signal was 6.36 upbm affinity estimate (log intensity, higher = more binding, comparable within an allelic series) with HESX1 [4]; 7.77 upbm affinity estimate (log intensity, higher = more binding, comparable within an allelic series) in the assay with ALX3 [11]; 6.42 upbm affinity estimate (log intensity, higher = more binding, comparable within an allelic series) in the assay with HESX1 [5]; 7.79 upbm affinity estimate (log intensity, higher = more binding, comparable within an allelic series) with ALX3 [13].

The values above are taken from publication PMC11006913.
